The values below come from PubChem BioAssay AID602274 (Sanford-Burnham Center for Chemical Genomics, 2012).

The structures appear in SMILES notation. Hit rate of the full screen: of about 360,000 compounds, about 160 (0.044%) were called active. The sample holds actives, similar compounds and a random draw of the others, so the mix is not that of the screen. A number with no mark means an inactive call. Rule as the data show it: active = survival enhancement above about 18%; inactive = the rest.

The nature of this assay: enhancers of single-cell hiPSC survival, primary screen, ATPlite luminescence (AID 602274).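 Also: cells exposed to compounds for 16 hours before the ATP read.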 The following applies: at 20 µM, hits give high values, 100% = ROCK inhibitor wells, 0% = DMSO. In general terms: Cellular ATP, detected with luciferase, serves as a proxy for viable cell number.
For `CCN(CC)c1ccc(NC(=O)c2ccc(=O)[nH]c2)cc1S(=O)(=O)Nc1ccc(OC)cc1`, the survival enhancement is 1.7%.

As to `OC[C@@H]1CN(Cc2ccc(Cl)cc2)C[C@H](n2cnc3c(NCc4ccncc4)ncnc32)O1`, the survival enhancement is 0.8%.

In the case of `COC(=O)c1ccc2nc(C3CCCCC3)c(Cc3cccc(F)c3)n2c1`, the survival enhancement was -0.3%.

Take `CC(=O)Nc1ccccc1C(=O)C(=O)Nc1ccc(F)cc1`: the survival enhancement was 3.3%.

For the compound `CCCCN(CCCC)C(=O)CCS(=O)(=O)c1ccc2c(c1)n(C)c(=O)c(=O)n2C`, the survival enhancement is 2.7%.

Turning to `Cc1ccccc1N1CCN(Cc2nc(Cc3ccccc3F)no2)CC1`, the survival enhancement is -0.1%.

Consider `COc1cc(OC)cc(-c2c(C#Cc3ccsc3)c3cc(-c4ccc(SC)cc4)ccc3n2C)c1`, for which the survival enhancement is 1.4%.

With `Cc1cccc([C@@H]2[C@@H]3C(=O)N(Cc4ccccc4)C(=O)[C@@H]3[C@]3(Cc4ccc(Cl)cc4)C(=O)N(c4cccc(Cl)c4)C(=O)N23)c1`, the survival enhancement was -0.6%.

As to `COc1ccc(N2C(=O)/C(=C\c3ccco3)N=C2SCC(N)=O)cc1Cl`, the survival enhancement is -1.3%.

For `CC1CCCC(NC(=O)COC(=O)c2ccccc2C(=O)N(C)C2CCCCC2)C1C` (centres undefined), the survival enhancement was 0.8%.

For `O=C(NCc1nnc(SCC(=O)N2CCCc3ccccc32)o1)c1ccccc1F`, the survival enhancement is 0.9%.

`CCCNc1c(N)c(=O)c1=O`: the survival enhancement was -0.6%.

With `CCOC(=O)c1c(C)[nH]c(C(=O)NCCN2CCOCC2)c1C`, the survival enhancement was -0.1%.

Take `CCOc1ccc(OCC)c(NC(=O)C(NS(=O)(=O)c2ccc3c(c2)oc(=O)n3C)C(C)C)c1` (centres undefined): the survival enhancement was -3.4%.

With `CCNC(=O)N1CCCC(C(=O)c2ccc(-c3ccccc3)cc2)C1` (centres undefined), the survival enhancement was 1.4%.

For `C=CCc1cccc2cc(C(=O)NC3CCCC3)c(=O)oc12`, the survival enhancement is 0.2%.

Regarding `CC(=O)Nc1ccc(S(=O)(=O)Oc2ccc(/C=N/N=C3/NC(=O)C(CC(=O)O)S3)cc2)cc1` (centres undefined), the survival enhancement was 2%.

Turning to `CC(C)C(C)(C#N)NC(=O)CSc1nc2scc(-c3ccccc3)c2c(=O)[nH]1` (centres undefined), the survival enhancement is -0.3%.

With `O=C(Nc1ccccc1-c1ccccc1)c1ccccc1[N+](=O)[O-]`, the survival enhancement is 0.6%.

Turning to `CC(C)Oc1ccc(S(=O)(=O)N2CCOCC2)cc1NC(=O)C1CSC2(C)CCC(=O)N12` (centres undefined), the survival enhancement was -0.5%.

For the compound `C[C@@H]1ON(C)[C@H]2C[C@H]3c4cc(N5CCN(C)CC5)ccc4CCN3C(=O)[C@@H]12`, the survival enhancement is -2.2%.

On to `O=C(NCc1ccccc1)C1=C[C@@H](c2ccccc2)C[C@@H](OCCCCO)O1`, for which the survival enhancement was -2.5%.

For `N=C1C(=O)OCC1c1ccccc1NC(=O)CN1CCCCC1` (centres undefined), the survival enhancement was -0.4%.

Consider `O=C(NCc1cccnc1)c1cc(C2CCCN(C(=O)C3CCCCC3)C2)on1` (centres undefined), for which the survival enhancement is 0.4%.

On to `C/C(=N\Nc1cccc(C(=O)O)c1)c1ccc2c(c1)Nc1ccccc1S2`, for which the survival enhancement is -0.6%.

For `COC(=O)[C@@H]1C[C@H]2CC[C@H](O)C[C@H]2N1Cc1ccc(N2CCN(C)CC2)cc1`, the survival enhancement is -2.9%.

On to `Cc1cccc(-n2c(SCC(N)=O)nc3c(c2=O)C2(CCCCC2)Cc2ccccc2-3)c1`, for which the survival enhancement is -2.5%.

As to `CC1(C(=O)NCCc2c[nH]c3ccccc23)C=CC2(CCCCC2)N1C(=O)c1ccccc1` (centres undefined), the survival enhancement is -0.6%.

For `CC(=O)c1ccccc1NC(=O)COC(=O)C1COc2ccccc2O1` (centres undefined), the survival enhancement is -0.2%.

Turning to `O=C(COC(=O)C12CC3CC(CC(O)(C3)C1)C2)NC12CC3CC(CC(C3)C1)C2`, the survival enhancement is 4.1%.

Take `Cc1nc2ccccc2nc(=O)c1NNc1ccc([N+](=O)[O-])cc1`: the survival enhancement was -1.5%.

In the case of `COC(=O)C1=C(C)N(C)C(=S)NC1c1cc(OC)ccc1OC` (centres undefined), the survival enhancement was -1.1%.

For the compound `CCc1nc2ccc(C(=O)N3CCN(S(=O)(=O)CC)CC3)cn2c1N(C=O)CCC(C)C`, the survival enhancement is 0.9%.

Consider `CN(C)N(C)C(=O)C(O)(c1ccccc1)c1ccccc1`, for which the survival enhancement is -0.9%.

As for `COc1ccc(NC(=O)CC2C(=O)NC3CCCCC3N2C(=O)c2ccc(F)cc2)cc1` (centres undefined), the survival enhancement was -0.2%.

With `O=C(COC(=O)C1(c2ccc(F)cc2)CCCC1)N1CCNC1=O`, the survival enhancement is 0.5%.

Turning to `CCN1C[C@@H]2[C@@H]3C(=O)N(C)C(=O)[C@@H]3[C@](C)(C1=O)N2C(=O)c1ccccc1`, the survival enhancement is -1.3%.

Regarding `Cc1c(C=O)c2ccccn2c1C(=O)c1ccncc1`, the survival enhancement was 0.1%.

On to `CCn1c(=S)sc2c(=O)n(CC(=O)Nc3cccc(Br)c3)c(C)nc21`, for which the survival enhancement is -0.2%.

Regarding `CC(C)(C)C(=O)NCCCNc1ccc([N+](=O)[O-])cc1`, the survival enhancement was -0.5%.

Take `OCCC1CN(Cc2ccc3nsnc3c2)CCN1C1CCCC1` (centres undefined): the survival enhancement was 1.5%.

With `CCN(CC)S(=O)(=O)c1ccc(N2CCCC2)c(NS(=O)(=O)c2cccs2)c1`, the survival enhancement was 0.5%.

Regarding `CC1CCCCC1NC(=O)CCS(=O)(=O)c1cccc2nonc12` (centres undefined), the survival enhancement is 1.2%.

For `C=CCOc1ccc(C2/C(=C(\O)c3c(C)[nH]c(C(=O)OC)c3C)C(=O)C(=O)N2CCN(C)C)cc1` (centres undefined), the survival enhancement is 3.5%.

`C=Cc1ccc(C(=O)N2CCCC(CCC(=O)N3CCN(c4ccccn4)CC3)C2)cc1` (centres undefined): the survival enhancement is -0.4%.

`CC1CCN(C(=O)/C(=C\c2ccccc2F)NC(=O)c2ccccc2)CC1`: the survival enhancement was -0.6%.

For the compound `CCCOC(=O)CC1C(=O)NCCN1Cc1ccc(F)cc1` (centres undefined), the survival enhancement was 0.4%.

In the case of `C[n+]1ccccc1C1CCCC/C1=N\Nc1ccc([N+](=O)[O-])cc1[N+](=O)[O-]` (centres undefined), the survival enhancement is -1.7%.

Turning to `CCN(CC(=O)Nc1ccc(Cl)c(S(=O)(=O)N(C)C)c1)Cc1nc2ccccc2c(=O)[nH]1`, the survival enhancement was -0.1%.

On to `O=C(CSc1nnc(CN2CCCC2)n1-c1ccc(F)cc1)c1ccc2c(c1)OCO2`, for which the survival enhancement was 0%.

Regarding `Cc1noc(C)c1NC(=O)Nc1ccc2c(c1)C(=O)N([C@H](C)CO)C[C@H](C)[C@@H](CN(C)C(=O)Nc1ccc(C(F)(F)F)cc1)O2`, the survival enhancement is -1.8%.

As to `CC1(C)CC(N(Cc2ccccc2)C(=O)Cc2ccccc2)CCO1` (centres undefined), the survival enhancement is -0.5%.

Turning to `O=C(N/N=C1\CCSC1)c1cc(Cl)ccc1O`, the survival enhancement was 1.9%.

In the case of `CN(C)C(=O)CCc1ccc2c3c([nH]c2c1)[C@]1(C)[C@@H](C(=O)N2CCCCC2)C[C@H](CC(=O)NCCC2=CCCCC2)C(=O)N1CC3`, the survival enhancement was 1%.

Turning to `COc1ccc(-n2nnnc2SCc2nc(N)nc(N3CCOCC3)n2)cc1`, the survival enhancement was -2.1%.

`CCN(CC)C(=O)Oc1ccc(OC(=O)N(CC)CC)cc1`: the survival enhancement was -2.3%.

For the compound `Cc1c(-c2nn(C)c(=O)c3ccccc23)oc2ccc(F)cc2c1=O`, the survival enhancement was -1.5%.

On to `COCc1cc(C)nc2sc3c(=O)n(-c4cccc5ccccc45)nnc3c12`, for which the survival enhancement is 4.5%.

As to `Cc1nc2ccc(N)nc2nc1C`, the survival enhancement was -2%.

With `Cc1ccc(Nc2c(O)nc[nH]c2=O)cc1C`, the survival enhancement is 0.4%.

For the compound `COc1ccc(-c2cc(C(F)(F)F)n3nc(C(=O)N4CCOCC4)c(Cl)c3n2)cc1`, the survival enhancement was 3.2%.

On to `CC1(C(=O)NS(=O)(=O)c2cccc(F)c2)CCN1C(=O)Cc1cc(F)ccc1F` (centres undefined), for which the survival enhancement was 0.9%.

As for `O=C(c1ccc(F)cc1)c1cn(Cc2ccc(F)cc2)c2cc3c(cc2c1=O)OCCO3`, the survival enhancement was -1.1%.

Turning to `c1ccc2cc3c(NCCN4CCOCC4)ccnc3cc2c1`, the survival enhancement is -2.3%.

Turning to `CC1CCCCC1NC(=O)Cn1c(=O)cnc2ccccc21` (centres undefined), the survival enhancement is -0.7%.

On to `COc1cc(C(=O)NC(=S)NCc2ccco2)cc(OC)c1OC`, for which the survival enhancement was -1.8%.

`Cc1ccc(C(=O)N/C(=C\c2ccco2)C(=O)NC2CCS(=O)(=O)C2)cc1` (centres undefined): the survival enhancement was -0.5%.

In the case of `COc1ccccc1NC(=O)C(C)OC(=O)CC1CCCC1` (centres undefined), the survival enhancement is -0.5%.

Regarding `CCc1ccc([C@@H]2CC(=O)[C@@H]3CN(S(=O)(=O)c4ccc(C)cc4)[C@H](c4ccc(Cl)cc4)C[C@@H]3N2S(=O)(=O)c2ccc(C)cc2)cc1`, the survival enhancement is 0.5%.

For `COC(=O)C1=C(C)N(C)C(C)=C(C(=O)OC)C1c1cccc(Br)c1`, the survival enhancement is 19.8% (active).

For `Cc1noc(C)c1CSc1nc2cc(S(=O)(=O)N3CCOCC3)ccc2o1`, the survival enhancement is 8.5%.

In the case of `CC(C)CC(CC(C)C)=NNC(=O)c1ccc(CSc2nncn2C)cc1`, the survival enhancement is 2.3%.

`CCNC(=O)Nc1ccc(S(=O)(=O)Nc2cnc(C)nc2C)cc1`: the survival enhancement was -0.1%.

Regarding `CCc1nc2ccc(C(=O)Nc3cccc(OC)c3)cn2c1N(CCC(C)C)CCN(C)C`, the survival enhancement is -0.8%.

In the case of `COC(=O)c1ccc(NC(=S)Nc2cccc(C)n2)cc1`, the survival enhancement is 0.3%.

In the case of `Cc1ccc(Cl)c(OCC(=O)N(C)CC(=O)Nc2ccc(N3CCOCC3)cc2)c1`, the survival enhancement is 0%.

For `Cc1ccccc1C(OCCN(C)C)C1CCCCC1` (centres undefined), the survival enhancement was -3.9%.

As to `CN(C)c1ccnc(Oc2ccc(F)cc2)c1C#N`, the survival enhancement is 1.8%.

Take `Nc1ncnc2c1ncn2[C@@H]1O[C@H](C(=O)NCC(F)(F)F)[C@@H](O)[C@H]1O`: the survival enhancement was 1.8%.

As for `COc1ccccc1P(=O)(c1ccccc1)c1ccccc1NC(C)=O` (centres undefined), the survival enhancement was -0.7%.

`C=CCn1c(C23CC4CC(CC(C4)C2)C3)n[nH]c1=S`: the survival enhancement is -0.3%.

Take `Cn1c(=O)c2c(nc(Br)n2CCSc2nc3ccccc3o2)n(C)c1=O`: the survival enhancement is 1.6%.

`O=C(Nc1ccncc1)c1c(F)cccc1F`: the survival enhancement was 39.6% (active).

In the case of `CCCCN(C(=O)c1ccc2ccccc2c1)c1c(N)n(CCCC)c(=O)[nH]c1=O`, the survival enhancement was -0.4%.

With `COc1cccc(CNC(=O)CN2C(=O)NC(Cc3ccccc3)(c3ccccc3)C2=O)c1` (centres undefined), the survival enhancement was -1.1%.

Turning to `O=C(COC(=O)Cn1cnc2ccccc2c1=O)NCC12CC3CC(CC(C3)C1)C2`, the survival enhancement is -0.2%.

For the compound `Cc1c(S(=O)(=O)N2CC(C)CC(C)C2)c(=O)n(C)c(=O)n1C` (centres undefined), the survival enhancement was -0.4%.

Turning to `CC(/C=C/c1ccco1)=N/NC(=O)C1COc2ccccc2O1` (centres undefined), the survival enhancement is -0.2%.

In the case of `Nc1[nH]c(=S)nc2nc(-c3ccccc3)c(-c3ccccc3)nc12`, the survival enhancement was -2%.

With `Cc1nccn1-c1ccc(NC(=O)[C@H]2O[C@@H](n3cnc4c(N)ncnc43)[C@H](O)[C@@H]2O)cc1`, the survival enhancement is 1.4%.

Take `Cn1cc(CN2CCCC(CO)C2)c(-c2ccc(Oc3ccccc3)cc2)n1` (centres undefined): the survival enhancement was 4.5%.

Consider `COc1ccccc1CCNC(=O)c1cnccn1`, for which the survival enhancement was 0.7%.

As to `O=S(=O)(/N=C(/Nc1ccccc1)c1ccccc1)c1cccs1`, the survival enhancement was 4%.

In the case of `N#C/C(=C/c1cccc([N+](=O)[O-])c1)c1nnc2n1CCCCC2`, the survival enhancement is 32.2% (active).
